Source: PubChem BioAssay
Results with a measured potency or affinity are listed apart. Records with an inconclusive call do not appear. Activity calls are given as the source filed them. Unless noted, the rule behind the calls is not given here.

Experiments:
[1] = inhibitors of CMV-promoter luciferase reporter, dose response, counter-screen for Pax8 inhibitor project, cell-based, HEK293, luminescence, dry powder (AID 743020;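 active = signal-lowering compounds whose fitted half-maximal concentration is at or below twice the top tested dose in every run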;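 note: HEK293 cells stably expressing the CMV luciferase reporter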)
[2] = non-specific cell cytotoxicity, dose response, cytotoxicity control for PAX8 inhibitor project, plate reader, dry powder samples (AID 743021)
[3] = IGROV1 ovarian cancer cell cytotoxicity, dose response, PAX8 inhibitor project, plate reader, dry powder samples (AID 743043);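 note: more negative means fewer viable cells or more cytotoxicity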
[4] = NIH:OVCAR-3 ovarian cancer cell cytotoxicity, dose response, PAX8 inhibitor project, plate reader, dry powder samples (AID 743044); settings: max activity: at 35 µM, hits give low values unless noted
[5] = IOSE-T80 ovarian epithelial cell cytotoxicity, dose response, cytotoxicity control for PAX8 inhibitor project, plate reader, dry powder samples (AID 743045);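 note: 0% = neutral control median and -100% = positive control median; more negative values mean more cell killing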
[6] = A2780 ovarian cancer cell cytotoxicity, dose response, cytotoxicity control, plate reader, dry powder samples (AID 743046);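 note: 0% = neutral control wells and -100% = cytotoxic reference compound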
[7] = cytotoxicity in OVCAR8 ovarian cancer cells, dose response, PAX8 project, cell-based, plate reader, dry powder samples (AID 743197)
[8] = HepG2 cell cytotoxicity, dose response, cytotoxicity control, plate reader, cherry-pick, antagonist series (AID 743416);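 note: 0% = neutral control wells and -100% = positive control wells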

Measured: max activity

CN1c2ccc(-c3cccc(F)c3)cc2[C@@H]2[C@@H](CCN2C(=O)Cc2ccccc2)[C@@H]1CO
inactive: [1] | [2] | [3] | [4] 21.5% | [5] | [6]

C[C@@H]1CCCCO[C@H](CN(C)Cc2ccc(Cl)c(Cl)c2)[C@H](C)CN([C@@H](C)CO)C(=O)c2cc(NC(=O)Nc3ccccc3)ccc2O1
inactive: [1] | [2] | [3] | [4] 4.55% | [5] | [6] | [7]

C=C(C)c1nc(Oc2ccccc2)nc(Oc2ccccc2)n1
inactive: [1] | [2]

C[C@@H]1CCCCO[C@H](CN(C)Cc2ccc(C(F)(F)F)cc2)[C@H](C)CN([C@H](C)CO)C(=O)c2cc(NS(=O)(=O)c3ccccc3)ccc2O1
inactive: [1] | [2] | [3] | [4] -11.2% | [5] | [6]

Cn1c(CCN2CCCC2)nc2cc(NS(=O)(=O)c3ccccc3)ccc21
inactive: [1] | [2]

O=C(C[C@H]1CC[C@H]2[C@@H](COC[C@@H](O)CN2Cc2ccc(Oc3ccccc3)cc2)O1)N1CCCCC1
inactive: [1] | [2] | [3] | [4] 35% | [5] | [6] | [7]

Nc1nnnn1/N=C/C(Br)=C/c1ccccc1
inactive: [1] | [2]

C[C@@H]1CCCCO[C@@H](CN(C)C(=O)Nc2cccc3ccccc23)[C@H](C)CN([C@H](C)CO)C(=O)c2cc(NS(=O)(=O)c3ccccc3)ccc2O1
inactive: [1] | [2] | [3] | [4] 28.6% [at 2.1 µM, hits give low values] | [5] | [6]

O=C(c1cc([N+](=O)[O-])ccc1N1CCOCC1)N1CCN(c2ccccc2)CC1
inactive: [1] | [2]

Cc1noc(C)c1S(=O)(=O)N(C)C[C@@H]1OCCCC[C@H](C)Oc2ccc(NS(=O)(=O)c3ccc(Cl)cc3)cc2C(=O)N([C@H](C)CO)C[C@@H]1C
inactive: [1] | [2] | [3] | [4] -11.5% [at 0.5 µM, hits give low values] | [5] | [6] | [7]

C[C@@H]1CCCCO[C@H](CN(C)Cc2ccc(C(F)(F)F)cc2)[C@H](C)CN([C@H](C)CO)C(=O)c2cc(NS(=O)(=O)c3cccs3)ccc2O1
inactive: [1] | [2] | [3] | [4] 29.1% [at 0.26 µM, hits give low values] | [5] | [6] | [7]

COc1ccc(NC(=O)Nc2ccc3c(c2)C(=O)N([C@@H](C)CO)C[C@@H](C)[C@@H](CN(C)CC2CCCCC2)OCCCC[C@@H](C)O3)cc1
inactive: [1] | [2] | [3] | [4] -9.76% [at 4.2 µM, hits give low values] | [5] | [6] | [7]

C[C@@H]1CN([C@H](C)CO)S(=O)(=O)c2ccc(C#CC3CCCC3)cc2O[C@@H]1CN(C)C(=O)Cc1ccncc1
inactive: [1] | [2] | [3] | [4] 16.7% [at 0.5 µM, hits give low values] | [5] | [6] | [7]

O=S(=O)(c1ccccc1F)N1CC[C@@H]2[C@@H](CO)Nc3ccc(C4=CCCCC4)cc3[C@@H]21
inactive: [1] | [2] | [3] | [4] 10.3% [at 4.2 µM, hits give low values] | [5] | [6] | [7]

C[C@@H]1CN([C@H](C)CO)C(=O)c2cc(NC(=O)Nc3ccc(F)cc3)ccc2O[C@@H](C)CCCCO[C@@H]1CN(C)Cc1ccc2c(c1)OCO2
inactive: [1] | [2] | [3] | [4] -19.6% [at 4.2 µM, hits give low values] | [5] | [6]

O=C(Nc1cccc(Cl)c1)Nc1nnc(-c2ccncc2)s1
inactive: [1] | [2]

C[C@@H]1CN([C@H](C)CO)C(=O)Cc2cc(NC(=O)Nc3ccc(F)cc3)ccc2O[C@H]1CN(C)Cc1ccc(Cl)c(Cl)c1
inactive: [1] | [2] | [3] | [4] 19.8% [at 0.5 µM, hits give low values] | [5] | [6] | [7]

Cc1ccc(-c2csc3ncnc(Sc4nnc(CN5CCCCCC5=O)o4)c23)cc1
inactive: [1] | [2]

COc1ccc(C2=NNC(=Nc3cc(S(=O)(=O)N(C)C)ccc3C)SC2)c(OC)c1
inactive: [1] | [2]

CCOc1ccc(NC(=O)Nc2cc(OCC(F)(F)F)cc(OCC(F)(F)F)c2)cc1
inactive: [1] | [2]

CCCNC(=O)Nc1ccc2c(c1)OC[C@H](C)N(Cc1ccc(-c3ccccn3)cc1)C[C@@H](C)[C@@H](OC)CN(C)C2=O
inactive: [1] | [2] | [3] | [4] 60.3% | [5] | [6]

C[C@@H]1CN([C@@H](C)CO)C(=O)Cc2cc(NC(=O)CCC(F)(F)F)ccc2O[C@H]1CN(C)Cc1ccc(-c2ccccc2)cc1
inactive: [1] | [2] | [3] | [4] -2.75% [at 16 µM, hits give low values] | [5] | [6] | [7]

Cc1nc(Nc2nc(CSc3nc4ccccc4[nH]3)cc(=O)[nH]2)nc2ccccc12
inactive: [1] | [2]

O=C(Nc1ccccc1)NN(C(=O)CCl)c1ccccc1
inactive: [1] | [2]

COc1cccc2c1C(=O)c1c(O)c3c(c(O)c1C2=O)CC(O)(C(=O)CO)CC3OC1CC(N(C)C)C(O)C(C)O1 (stereo unspecified)
inactive: [1] | [2]

O=C(Nc1cccc(NC(=O)c2cccs2)c1)c1ccc([N+](=O)[O-])o1
inactive: [1] | [2]

CC1(Cc2ccc(OC(F)(F)F)cc2)C(=O)Nc2ccc(S(=O)(=O)NC3CCCCC3)cc21 (stereo unspecified)
inactive: [1] | [2]

C[C@@H]1CCCCO[C@H](CN(C)Cc2ccc(C(F)(F)F)cc2)[C@H](C)CN([C@@H](C)CO)C(=O)c2cc(NS(=O)(=O)c3cccs3)ccc2O1
inactive: [1] | [2] | [3] | [4] -8.64% [at 0.5 µM, hits give low values] | [5] | [6] | [7]

C[C@@H]1CCCCO[C@@H](CN(C)Cc2ccc(C(F)(F)F)cc2)[C@@H](C)CN([C@@H](C)CO)C(=O)c2cc(NS(=O)(=O)c3ccccc3)ccc2O1
inactive: [1] | [2] | [3] | [4] 24.1% [at 0.26 µM, hits give low values] | [5] | [6]

OCCCNc1nccc(-c2cc(Nc3cccc(Cl)c3)ncn2)n1
inactive: [1] | [2]

Cc1ccc(NC(=O)Cn2ncc(Cl)c(Cl)c2=O)cc1S(=O)(=O)N1CCCCC1
inactive: [1] | [2]

Cc1ccsc1/C=N/Nc1cccc(C(=O)O)c1
inactive: [1] | [2] | [8]

C[C@@H]1CCCCO[C@@H](CN(C)C(=O)Nc2cccc3ccccc23)[C@H](C)CN([C@H](C)CO)C(=O)c2cc(NS(=O)(=O)c3ccc(F)cc3)ccc2O1
inactive: [1] | [2] | [4] 12.2% [at 0.26 µM, hits give low values] | [5] | [6]

C#CCN(C[C@@H]1[C@@H](OC(=O)NCC2CCCCC2)[C@@H](OC(=O)NCC2CCCCC2)Cn2c(=O)ccc(=O)n21)S(=O)(=O)c1ccc(C)cc1
inactive: [2]

C[C@@H]1CCCCO[C@H](CN(C)C(=O)C2CCCCC2)[C@@H](C)CN([C@@H](C)CO)C(=O)c2cc(NC(=O)Nc3ccc(F)cc3)ccc2O1
inactive: [1] | [2] | [5]

C[C@H](CO)N1C[C@H](C)[C@H](CN(C)S(=O)(=O)c2ccc(Cl)cc2)OCCCC[C@H](C)Oc2ccc(NC(=O)Nc3ccc(C(F)(F)F)cc3)cc2C1=O
inactive: [1] | [3] | [5] | [7]

Cc1ccc(S(=O)(=O)Nc2ccc3c(c2)CC(=O)N([C@H](C)CO)C[C@H](C)[C@H](CN(C)S(=O)(=O)c2ccc(F)cc2)O3)cc1
inactive: [1] | [2] | [3] | [5] | [6] | [7]

CCCC1=Nc2cc(C(=O)NCCCOCC)ccc2Sc2ccccc21
inactive: [2]

C[C@H](O)[C@@H]1CN2CCc3c([nH]c4ccc(-c5ccc6c(c5)OCO6)cc34)[C@@H]2C[C@@H]1N(C)C(=O)NC1CCCCC1
inactive: [2]

COc1cccc(N2CCN(C(=O)c3ccc(CS(=O)c4ccccc4Cl)o3)CC2)c1 (stereo unspecified)
inactive: [2]
